Reference: PubChem BioAssay (EPA / NIEHS)
The source made the active and inactive calls. The calls were made as follows: active = hit-call score of the fitted dose curve at least 0.9, where 1 is the maximum; inactive = score below 0.9.

read-out: ABC Transporter (ABCB11), ABCB11 (gene 8647); assay: LTEA_HepaRG_ABCB11: Life Technologies and Expression Analysis (LTEA) Assay for ABC Transporter (ABCB11) using HepaRG (AID 2283463); conditions: mRNA level, 48 h; actives raise or lower the signal
Experimental: LTEA_HepaRG is a cell based, multiplexed-readout assay that uses HepaRG, a human liver cell line, with measurements taken at 48 hours after chemical dosing on a 96-well plate.LTEA_HepaRG_ABCB11 is one of 102 assay component(s) measured in the LTEA HepaRG cell culture assay. It is a marker of Steatosis/NR mediated transport.Data from the assay component LTEA_HepaRG_ABCB11 was analyzed into 1 endpoint. This assay endpoint, LTEA_HepaRG_ABCB11, was analyzed with bidirectional fitting relative to DMSO as the negative control and baseline of activity. Using a type of inducible reporter, measures of mRNA induction for gain or loss-of-signal activity can be used to understand regulation of transcription factor activity. To generalize the intended target to other relatable targets, this assay endpoint is annotated to the transporter intended target family, where the subfamily is ABC transporter.
A total of 1060 chemcials from the ToxCast library were tested in eight-point concentration-response experiments. Cell culture and cytotoxicity assays were conducted at Thermo Fisher Scientific's Custom Services facility (Madison, WI). A single lot of human HepaRG cells (Thermo Fisher Scientific, Frederick, MD) was used for the cell culture experiments. 96-well format collagen type I coated plates of human HepaRG cells were prepared using established methods. Briefly, cryopreserved HepaRG cells were thawed, plated at a density of approximately 100,000 cells/well in HepaRG Thaw, Plate, and General Purpose media (HPRG770, Thermo Fisher Scientific), and incubated for 48 hours. 0.5% DMSO was selected as vehicle control to balance the requisite need of DMSO in HepaRG cultures to maintain differentiation (for example, baseline metabolism, proportions of hepatocytes vs. cholangiocytes), while enabling further hepatic receptor pathway activation (for example, PXR and CAR) in response to chemical exposure. 48 hours after plating, the culture medium was replaced with HepaRG Serum-Free Incudtion Media. Cells were exposed to each test chemical in duplicate and maintained in CO2 incubators for another 48 hours. Chemical plates were thawed to room temperature and 200x concentrations of treatment groups were prepared. 8-point conentration-reponse curves were made with the highest exposure at 100 uM, followed by half-log dilutions, all in 0.5% DMSO. Each test plate contained variouse controls, induction positive controls (1mM phenobarbital), cytotoxicity positive controls ([…] aflatoxin B1), vehicle controls (0.5% DMSO), and total lysis controls (0.5% DMSO). Cell morphology images were taken using an Essen IncuCyte FLR automated microscope, with six 96-well plates imaged in about 24 minutes. Images were captured and exported and JPEG files. Spent culture media was transfered to black-well plates for the LDH assay, and remaining media was sorted at -80 C for later use. Cells were treated with RLT buffer and frozen until shipped for gene expression analysis. Total RNA was isolated from the cell suspension in 75 uL of Buffer RLT (Qiagen, Germantown, MD 20874) by Quintiles/Expression Analysis (Durham, NC) using a custom isolation procedure. Total RNA from each plate well was transferred to a preamplification plate. Fluidigm's 96.96 Dynamic ArrayTM (Fluidigm, Amsterdam, the Netherlands) technology was used for gene expression analyses by quantitative reverse transcription polymerase chain reaction (qRT-PCR, performed by Quintiles/Expression Analysis, Durham, NC)89. Standard TaqManTM Assays (Applied Biosystems/ThermoFisher Scientific, Foster City, CA) were used to assess the expression of 93 genes selected based on their selectivity and sensitivity to important hepatic receptors known to be modulated by environmental chemicals; importance in human hepatocyte functionality; and hepatotoxicity. […]

| SMILES | outcome | AC50 |
| --- | --- | --- |
| Clc1ccccc1Cl | inactive |  |
| CS(=O)(=O)NC(=O)c1cc(Oc2ccc(C(F)(F)F)cc2Cl)ccc1[N+](=O)[O-] |  | 50 µM (active) |
| CC(C)(C)OOC(=O)c1ccccc1 | inactive |  |
| COC(=O)c1ccccc1N | inactive |  |
| O=[N+]([O-])C(Br)(CO)CO | inactive |  |
| OCCOCCO | inactive |  |
| CCCCC(CC)COC(=O)c1ccc(C(=O)OCC(CC)CCCC)c(C(=O)OCC(CC)CCCC)c1 (stereo not given) | inactive |  |
| CCC(C)c1ccc(O)cc1 (stereo not given) | inactive |  |
| Nc1ccc(N=Nc2ccccc2)cc1 |  | 13.8 µM (active) |
| [Cl-].[Cl-].[Hg+2] | inactive |  |
| Nc1cc(Cl)cc(C(=O)O)c1Cl | inactive |  |
| C[N+](C)(C)CC1CO1 (stereo not given) | inactive |  |
| CN(C)c1ccccc1 | inactive |  |
| c1ccc2c(c1)-c1cccc3cccc-2c13 | inactive |  |
| CC(C)(C)OOC(C)(C)CCC(C)(C)OOC(C)(C)C | inactive |  |
| ClCCOCCCl | inactive |  |
| [As]#[In] | inactive |  |
| CN(C)c1ccc(C(=O)c2ccc(N(C)C)cc2)cc1 | inactive |  |
| COC(=O)Nc1nc2ccccc2[nH]1 | inactive |  |
| Oc1ccc2ccc3cccc4ccc1c2c34 | inactive |  |

| SMILES | outcome | AC50 |
| --- | --- | --- |
| CC(O)CCO (stereo not given) | inactive |  |
| CCCCCCCCCCCCCN1CC(C)OC(C)C1 (stereo not given) | inactive |  |
| O=C1CCCO1 | inactive |  |
| CC(C)(OOC(C)(C)c1ccccc1)c1ccccc1 | inactive |  |
| Oc1ccccc1Cl | inactive |  |
| Cc1ccc(N)cc1 | inactive |  |
| Cn1cc(-c2ccccc2)c(=O)c(-c2cccc(C(F)(F)F)c2)c1 | inactive |  |
| COP(=S)(OC)SCN1C(=O)c2ccccc2C1=O | inactive |  |
| C[C@]12C=CC3=C4CCC(=O)C=C4CC[C@H]3[C@@H]1CC[C@@H]2O |  | 27.3 µM (active) |
| O=Cc1ccco1 | inactive |  |
| O=C(N[C@H](c1ccccc1)[C@@H]1CN2CCC1CC2)c1c(Cl)ccc(C(F)(F)F)c1Cl | inactive |  |
| Cc1cccc(N)c1N |  | 62.6 µM (active) |
| ClC1=C(Cl)C2(Cl)C3C(Cl)C=CC3C1(Cl)C2(Cl)Cl (stereo not given) |  | 41.6 µM (active) |
| CN(C)C(=O)Nc1ccc(Cl)cc1 | inactive |  |
| CC(C)N(Cc1ccccc1)C(=O)C(C)(C)C | inactive |  |
| O=C(O)C1C2CCC(O2)C1C(=O)O (stereo not given) |  | 77.9 µM (active) |
| CC(C)(C)C(O)(CCc1ccc(Cl)cc1)Cn1cncn1 (stereo not given) | inactive |  |
| Clc1ccc(Cl)c(Cl)c1 |  | 50 µM (active) |
| CC(C)COC(=O)c1ccccc1C(=O)OCC(C)C | inactive |  |
| Nc1ccc(Oc2ccc(N)cc2)cc1 | inactive |  |
